# According to PubChem BioAssay AID1159580 (chemical genetic matrix, 2015):
# Screen size: about 5,500 compounds; about 2,000 (36%) were called active. About 18% were inconclusive and are not listed. Some of the results follow. Unmarked numbers belong to inactive results. Rule as the data show it: active = normalized growth mostly below about 0.91 (no sharp cut-off); inconclusive = no clear call, values can overlap the other calls; inactive = mostly above about 0.92.
# Assay: chemical genetic growth profiling, strain panel (AID 1159580);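 also: tested at 20 µM; growth read once vehicle control cultures reached saturation at 30 °C; 1 = growth at the plate median or of vehicle wells; lower values mean less growth of the strain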
# Settings: growth OD
smiles,measurement,setting,value
C#C[C@]1(O)CCC2C3CCc4cc(O)ccc4C3CC[C@@]21C (stereo partly drawn),normalized growth,"S. cerevisiae deletion strains, locus YJR043C, strain POL32, active compounds read low",0.927
same,normalized growth,"S. cerevisiae deletion strains, locus YJR066W, strain TOR1, active compounds read low",0.81 (active)
same,normalized growth,"S. cerevisiae deletion strains, locus YKL009W, strain mrt4, active compounds read low",0.827 (active)
same,normalized growth,"S. cerevisiae deletion strains, locus YKL068W, active compounds read low",1.03
same,normalized growth,"S. cerevisiae deletion strains, locus YKL085W, strain MDH1 (second series), active compounds read low",1.01
same,normalized growth,"S. cerevisiae deletion strains, locus YKL085W, strain MDH1, active compounds read low",1.01
same,normalized growth,"S. cerevisiae deletion strains, locus YKL160W, strain elf1, active compounds read low",0.996
same,normalized growth,"S. cerevisiae deletion strains, locus YKR001C, strain vps1, active compounds read low",0.959
same,normalized growth,"S. cerevisiae deletion strains, locus YKR026C, strain gcn3, active compounds read low",1.05
same,normalized growth,"S. cerevisiae deletion strains, locus YKR091W, strain srl3, active compounds read low",1.02
same,normalized growth,"S. cerevisiae deletion strains, locus YLL001W, strain dnm1, active compounds read low",1.05
same,normalized growth,"S. cerevisiae deletion strains, locus YLL026W, active compounds read low",1.01
same,normalized growth,"S. cerevisiae deletion strains, locus YLL041C, strain sdh2, active compounds read low",1.03
same,normalized growth,"S. cerevisiae deletion strains, locus YLR027C, strain aat2, active compounds read low",0.938
same,normalized growth,"S. cerevisiae deletion strains, locus YLR039C, strain RIC1, active compounds read low",0.766
same,normalized growth,"S. cerevisiae deletion strains, locus YLR058C, strain SHM2, active compounds read low",0.995
same,normalized growth,"S. cerevisiae deletion strains, locus YLR102C, strain apc9, active compounds read low",1.03
same,normalized growth,"S. cerevisiae deletion strains, locus YLR113W, strain HOG1, active compounds read low",1.05
same,normalized growth,"S. cerevisiae deletion strains, locus YLR221C, strain rsa3, active compounds read low",0.965
same,normalized growth,"S. cerevisiae deletion strains, locus YLR258W, strain gsy2, active compounds read low",0.982
same,normalized growth,"S. cerevisiae deletion strains, locus YLR262C, strain YPT6 (second series), active compounds read low",0.735 (active)
same,normalized growth,"S. cerevisiae deletion strains, locus YLR262C, strain YPT6, active compounds read low",0.683
same,normalized growth,"S. cerevisiae deletion strains, locus YLR268W, strain sec22, active compounds read low",0.91
same,normalized growth,"S. cerevisiae deletion strains, locus YLR320W, strain mms22, active compounds read low",0.898
same,normalized growth,"S. cerevisiae deletion strains, locus YLR330W, strain CHS5, active compounds read low",1.01
same,normalized growth,"S. cerevisiae deletion strains, locus YLR342W, strain FKS1 (second series), active compounds read low",0.724 (active)
same,normalized growth,"S. cerevisiae deletion strains, locus YLR342W, strain FKS1, active compounds read low",0.983
same,normalized growth,"S. cerevisiae deletion strains, locus YLR357W, strain rsc2, active compounds read low",1.1
same,normalized growth,"S. cerevisiae deletion strains, locus YLR370C, strain arc18, active compounds read low",1.03
same,normalized growth,"S. cerevisiae deletion strains, locus YLR371W, strain rom2, active compounds read low",1.03
same,normalized growth,"S. cerevisiae deletion strains, locus YLR384C, strain iki3, active compounds read low",1.04
same,normalized growth,"S. cerevisiae deletion strains, locus YLR418C, strain cdc73, active compounds read low",0.791 (active)
same,normalized growth,"S. cerevisiae deletion strains, locus YML016C, strain PPZ1, active compounds read low",1.03
same,normalized growth,"S. cerevisiae deletion strains, locus YML032C, strain rad52, active compounds read low",0.913
same,normalized growth,"S. cerevisiae deletion strains, locus YML120C, strain ndi1, active compounds read low",0.985
same,normalized growth,"S. cerevisiae deletion strains, locus YML124C, strain tub3, active compounds read low",1.03
same,normalized growth,"S. cerevisiae deletion strains, locus YMR058W, strain fet3, active compounds read low",0.947
same,normalized growth,"S. cerevisiae deletion strains, locus YMR078C, strain ctf18, active compounds read low",1.02
same,normalized growth,"S. cerevisiae deletion strains, locus YMR125W, strain sto1, active compounds read low",1.13 [resistant] (active)
same,normalized growth,"S. cerevisiae deletion strains, locus YMR129W, active compounds read low",1.02
same,normalized growth,"S. cerevisiae deletion strains, locus YMR205C, strain PFK2, active compounds read low",0.995
same,normalized growth,"S. cerevisiae deletion strains, locus YMR223W, strain ubp8, active compounds read low",0.948
same,normalized growth,"S. cerevisiae deletion strains, locus YMR231W, strain pep5, active compounds read low",1.02
same,normalized growth,"S. cerevisiae deletion strains, locus YMR307W, strain GAS1, active compounds read low",0.681
same,normalized growth,"S. cerevisiae deletion strains, locus YNL067W, strain RPL9B, active compounds read low",0.9
same,normalized growth,"S. cerevisiae deletion strains, locus YNL071W, strain lat1, active compounds read low",0.97
same,normalized growth,"S. cerevisiae deletion strains, locus YNL183C, strain NPR1, active compounds read low",0.91
same,normalized growth,"S. cerevisiae deletion strains, locus YNL209W, strain ssb2, active compounds read low",1.02
same,normalized growth,"S. cerevisiae deletion strains, locus YNL233W, strain BNI4, active compounds read low",0.928
same,normalized growth,"S. cerevisiae deletion strains, locus YNL248C, strain rpa49, active compounds read low",0.955
same,normalized growth,"S. cerevisiae deletion strains, locus YNL250W, strain rad50, active compounds read low",0.989
same,normalized growth,"S. cerevisiae deletion strains, locus YNL271C, strain bni1, active compounds read low",0.968
same,normalized growth,"S. cerevisiae deletion strains, locus YNL298W, strain CLA4, active compounds read low",0.909
same,normalized growth,"S. cerevisiae deletion strains, locus YNL307C, strain MCK1, active compounds read low",0.813 (active)
same,normalized growth,"S. cerevisiae deletion strains, locus YNL322C, strain KRE1 (second series), active compounds read low",1.03
same,normalized growth,"S. cerevisiae deletion strains, locus YNL322C, strain KRE1, active compounds read low",1.01
same,normalized growth,"S. cerevisiae deletion strains, locus YNR049C, strain mso1, active compounds read low",1.04
same,normalized growth,"S. cerevisiae deletion strains, locus YNR052C, strain pop2, active compounds read low",0.965
same,normalized growth,"S. cerevisiae deletion strains, locus YOL006C, strain TOP1, active compounds read low",0.726
same,normalized growth,"S. cerevisiae deletion strains, locus YOL012C, strain htz1",2.07
same,normalized growth,"S. cerevisiae deletion strains, locus YOL147C, strain pex11, active compounds read low",1.02
same,normalized growth,"S. cerevisiae deletion strains, locus YOR001W, strain rrp6, active compounds read low",0.939
same,normalized growth,"S. cerevisiae deletion strains, locus YOR061W, strain CKA2, active compounds read low",1.01
same,normalized growth,"S. cerevisiae deletion strains, locus YOR069W, strain VPS5, active compounds read low",1.02
same,normalized growth,"S. cerevisiae deletion strains, locus YOR070C, strain gyp1, active compounds read low",0.987
same,normalized growth,"S. cerevisiae deletion strains, locus YOR080W, strain dia2, active compounds read low",1.01
same,normalized growth,"S. cerevisiae deletion strains, locus YOR083W, strain WHI5, active compounds read low",0.974
same,normalized growth,"S. cerevisiae deletion strains, locus YOR106W, strain vam3, active compounds read low",0.938
same,normalized growth,"S. cerevisiae deletion strains, locus YOR136W, strain idh2, active compounds read low",1.01
same,normalized growth,"S. cerevisiae deletion strains, locus YOR144C, strain elg1, active compounds read low",0.998
same,normalized growth,"S. cerevisiae deletion strains, locus YOR184W, strain ser1, active compounds read low",0.624 (active)
same,normalized growth,"S. cerevisiae deletion strains, locus YOR231W, strain MKK1, active compounds read low",0.95
same,normalized growth,"S. cerevisiae deletion strains, locus YOR265W, strain rbl2, active compounds read low",1.03
same,normalized growth,"S. cerevisiae deletion strains, locus YOR270C, strain vph1, active compounds read low",0.905
same,normalized growth,"S. cerevisiae deletion strains, locus YOR290C, strain snf2, active compounds read low",0.908
same,normalized growth,"S. cerevisiae deletion strains, locus YOR316C, strain cot1, active compounds read low",1.04
same,normalized growth,"S. cerevisiae deletion strains, locus YPL051W, strain arl3, active compounds read low",0.91 (active)
same,normalized growth,"S. cerevisiae deletion strains, locus YPL078C, strain atp4, active compounds read low",0.915
same,normalized growth,"S. cerevisiae deletion strains, locus YPL106C, strain sse1, active compounds read low",1.14
same,normalized growth,"S. cerevisiae deletion strains, locus YPL240C, strain hsp82, active compounds read low",1.02
same,normalized growth,"S. cerevisiae deletion strains, locus YPL241C, strain CIN2, active compounds read low",1.03
same,normalized growth,"S. cerevisiae deletion strains, locus YPL256C, strain CLN2, active compounds read low",1.03
same,normalized growth,"S. cerevisiae deletion strains, locus YPR119W, strain clb2, active compounds read low",1.04
same,normalized growth,"S. cerevisiae deletion strains, locus YPR141C, strain kar3, active compounds read low",1.04
same,normalized growth,"S. cerevisiae deletion strains, locus YPR163C, strain tif3, active compounds read low",0.934
same,normalized growth,"S. cerevisiae deletion strains, locus YPR167C, strain met16, active compounds read low",1.01
same,normalized growth,"S. cerevisiae deletion strains, strain wtn01, active compounds read low",0.906
same,normalized growth,"S. cerevisiae strains, strain wild type, active compounds read low",0.999
